Calls of active or inactive are those of the source. The calls were made as follows: active = hit-call score of the fitted dose curve at least 0.9, where 1 is the maximum; inactive = score below 0.9.

A short description of assay [1]: ATG_CRE_CIS: Attagene CIS-FACTORIAL HepG2 Assay for human cAMP Responsive Element (CRE) binding protein 3 (AID 2282926). As to conditions: HepG2 CRE cis-reporter, Attagene multiplexed mRNA; actives raise or lower the signal. An outline of the steps:
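Capillary electrophoresis of 6-FAM-labelled, HpaI-digested PCR products quantified reporter transcripts. These came from HepG2 transiently transfected with cis-element reporters and exposed to test chemicals for 24 hours, with DMSO defining baseline activity.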

Assay [2] deals with CCAAT/enhancer-binding protein beta (Homo sapiens) (UniProt P17676). The experiment in a line: ATG_C_EBP_CIS: Attagene CIS-FACTORIAL HepG2 Assay for human CCAAT/Enhancer Binding Protein (C/EBP) beta (AID 2282927). As to conditions: HepG2 Attagene cis-factorial transcription factor reporter; actives raise or lower the signal. The essentials:
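Endogenous C/EBPb-driven reporter transcripts measured in transfected human HepG2 cells at 24 h via RT-PCR and capillary electrophoresis of labelled fragments. Activity fitted in both directions relative to DMSO baseline.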

Assay [3] in a line: ATG_DR4_LXR_CIS: Attagene CIS-FACTORIAL HepG2 Assay for human Liver X Receptor (LXR), DR4 submotif (AID 2282929). The note with it: HepG2 Attagene DR4 cis-reporter, mRNA transcription; actives raise or lower the signal. The essentials:
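Readout: reporter transcript fluorescence after RT-PCR and capillary electrophoresis, fitted bidirectionally against DMSO controls. Human HepG2 liver cells carried transiently transfected multiplexed reporter constructs; endogenous transcription factor activity measured 24 h post-dosing.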

Assay [4] concerns the target Aryl hydrocarbon receptor (Homo sapiens) (UniProt P35869). Briefly: ATG_Ahr_CIS: Attagene CIS-FACTORIAL HepG2 Assay for human Aryl Hydrocarbon Receptor (Ahr) (AID 2282930). As to conditions: HepG2 AhR cis-factorial reporter transcription; actives raise or lower the signal. An outline of the steps: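 Reporter mRNA levels, quantified by RT-PCR and fluorescent capillary electrophoresis, reflect endogenous AhR transcriptional activity in HepG2 cells carrying transfected cis-promoter reporter constructs. Readout at 24 h post-dose; gain or loss fitted against DMSO baseline.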

A short description of assay [5]: ATG_AP_1_CIS: Attagene CIS-FACTORIAL HepG2 Assay for human Activator Protein 1 (AP-1) (AID 2282931). As to conditions: HepG2 Attagene cis-factorial AP-1 reporter mRNA; actives raise or lower the signal. An outline of the steps: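 Reporter transcripts were measured 24 h after dosing by RT-PCR and capillary electrophoresis of fluorescent fragments. Cells: HepG2 carrying transfected cis-regulated reporter constructs reading endogenous factor activity. Gain or loss fitted against DMSO.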

The nature of assay [6]: ATG_BRE_CIS: Attagene CIS-FACTORIAL HepG2 Assay for human Bone Morphogenetic Protein (BMP) Response Element (BRE) (AID 2282933). The note with it: HepG2 BMP response element reporter, Attagene transcription factor profiling; actives raise or lower the signal. An outline of the steps: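 HepG2 cells transiently transfected with CIS reporter units (endogenous TF activity, BMP response element), dosed 24 h. Reporter mRNA quantified by RT-PCR, fluorescent labelling and capillary electrophoresis; bidirectional fit vs DMSO baseline.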

The target in assay [7] is Retinoic acid receptor alpha (Homo sapiens) (UniProt P10276). Briefly: ATG_DR5_RAR_CIS: Attagene CIS-FACTORIAL HepG2 Assay for human Retinoic Acid Receptor Alpha (RARE), DR5 submotif (AID 2282934). The note with it: HepG2 Attagene cis-factorial RARE DR5 reporter, mRNA; actives raise or lower the signal. The essentials:
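Reporter transcripts from a DR5-regulated unit, measured via RT-PCR plus capillary electrophoresis, reflect endogenous RAR activity in transiently transfected human HepG2 liver cells. Exposure lasted 24 h; gain or loss of signal scored against DMSO.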

A short description of assay [8]: ATG_AP_2_CIS: Attagene CIS-FACTORIAL HepG2 Assay for human Activator Protein 2 (AP-2) (AID 2282932). As to conditions: HepG2 AP-2 cis-reporter, Attagene transcription factor profiling; actives raise or lower the signal. The essentials:
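Transiently transfected HepG2 cells are exposed to chemical for 24 h. Reporter transcripts are then measured as fluorescence following RT-PCR and capillary separation, and gain- or loss-of-signal is fitted relative to DMSO.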

Sequence of Retinoic acid receptor alpha (Homo sapiens) (P10276 whole entry, looked up): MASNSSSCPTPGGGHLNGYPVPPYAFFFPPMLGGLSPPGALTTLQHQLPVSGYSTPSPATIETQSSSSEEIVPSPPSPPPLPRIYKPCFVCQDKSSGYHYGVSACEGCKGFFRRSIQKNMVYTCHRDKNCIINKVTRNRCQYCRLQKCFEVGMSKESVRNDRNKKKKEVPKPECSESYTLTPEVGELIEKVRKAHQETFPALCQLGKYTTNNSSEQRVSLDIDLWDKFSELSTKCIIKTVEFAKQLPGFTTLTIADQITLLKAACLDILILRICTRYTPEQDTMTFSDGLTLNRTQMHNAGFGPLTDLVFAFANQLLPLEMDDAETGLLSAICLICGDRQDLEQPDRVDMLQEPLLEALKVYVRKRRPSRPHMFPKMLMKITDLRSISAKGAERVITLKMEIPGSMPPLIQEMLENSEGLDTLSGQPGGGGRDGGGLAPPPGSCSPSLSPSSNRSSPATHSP
Sequence of Aryl hydrocarbon receptor (Homo sapiens) (P35869 whole entry, looked up): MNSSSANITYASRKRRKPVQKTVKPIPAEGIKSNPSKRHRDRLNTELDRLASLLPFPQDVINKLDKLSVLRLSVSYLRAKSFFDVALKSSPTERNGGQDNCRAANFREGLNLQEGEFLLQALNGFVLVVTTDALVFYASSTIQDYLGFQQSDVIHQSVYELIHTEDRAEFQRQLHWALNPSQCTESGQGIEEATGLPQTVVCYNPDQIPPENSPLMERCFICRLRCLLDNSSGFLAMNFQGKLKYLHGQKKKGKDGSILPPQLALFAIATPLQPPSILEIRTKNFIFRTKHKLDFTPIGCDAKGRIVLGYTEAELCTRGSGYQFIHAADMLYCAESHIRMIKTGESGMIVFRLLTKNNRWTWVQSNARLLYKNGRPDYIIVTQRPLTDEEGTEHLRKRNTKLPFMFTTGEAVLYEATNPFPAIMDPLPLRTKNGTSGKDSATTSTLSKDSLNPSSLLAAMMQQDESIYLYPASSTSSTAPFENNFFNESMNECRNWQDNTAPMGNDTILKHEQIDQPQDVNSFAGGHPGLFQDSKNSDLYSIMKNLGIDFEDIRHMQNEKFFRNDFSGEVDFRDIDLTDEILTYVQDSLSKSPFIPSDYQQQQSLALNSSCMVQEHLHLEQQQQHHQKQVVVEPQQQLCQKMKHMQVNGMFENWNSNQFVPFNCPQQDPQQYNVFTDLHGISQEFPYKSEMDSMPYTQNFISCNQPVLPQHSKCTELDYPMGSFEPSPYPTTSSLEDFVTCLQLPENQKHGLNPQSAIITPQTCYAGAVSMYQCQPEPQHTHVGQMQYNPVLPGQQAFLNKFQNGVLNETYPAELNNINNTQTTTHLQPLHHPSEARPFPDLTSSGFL
Sequence of CCAAT/enhancer-binding protein beta (Homo sapiens) (P17676 whole entry, looked up, the tested form may be a part): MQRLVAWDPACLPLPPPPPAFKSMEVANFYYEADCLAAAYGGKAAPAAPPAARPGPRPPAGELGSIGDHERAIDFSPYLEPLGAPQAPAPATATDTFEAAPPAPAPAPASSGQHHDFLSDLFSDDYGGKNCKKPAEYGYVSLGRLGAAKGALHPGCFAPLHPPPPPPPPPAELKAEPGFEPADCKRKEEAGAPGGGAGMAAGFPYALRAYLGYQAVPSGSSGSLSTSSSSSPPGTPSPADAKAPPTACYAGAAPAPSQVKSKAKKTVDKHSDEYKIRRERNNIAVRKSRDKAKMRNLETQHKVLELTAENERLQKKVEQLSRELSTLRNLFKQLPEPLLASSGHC

On to `CC(C)Nc1ccc(Nc2ccccc2)cc1`, for which the result in assay [1], in assay [2], in assay [4], in assay [6] and in assay [7] was inactive. The results for the AC50 in assay [3] and in assay [5] were 32.4 µM (active) and 60 µM (active), respectively.
`COP(N)(=S)OC`: the molecule was classed as inactive in assay [1], in assay [2], in assay [3], in assay [4], in assay [5] and in assay [6]. Also, the outcome in assay [7] was inactive.
Take `O=S(=O)(c1ccc(O)cc1)c1ccc(O)cc1`: the molecule was called inactive in assay [1], in assay [2], in assay [3], in assay [4], in assay [5] and in assay [6]. Further, the molecule was classed as inactive in assay [7].
`CCCCOCC1CO1` (configuration not stated): the outcome in assay [1], in assay [2], in assay [3], in assay [4], in assay [5] and in assay [8] was inactive. Also, the call in assay [6] and in assay [7] was inactive.
Take `NC(=O)C(F)(F)C(F)(F)F`: the outcome in assay [1], in assay [2], in assay [3], in assay [4], in assay [5] and in assay [8] was inactive. Further, the molecule was classed as inactive in assay [6] and in assay [7].
For the molecule `CCOP(=S)(OCC)SCS(=O)(=O)CC`, the molecule was called inactive in assay [1], in assay [2], in assay [3], in assay [4], in assay [5] and in assay [6]. In assay [7], the result was inactive.
For `O=C(O)C(F)(F)C(F)(F)C(=O)O`, the result in assay [1], in assay [2], in assay [3], in assay [4], in assay [5] and in assay [8] was inactive. Further, the molecule was called inactive in assay [6] and in assay [7].

For the origin of these results see PubChem BioAssay (EPA / NIEHS).
